According to PubChem BioAssay AID1671188 (National Center for Advancing Translational Sciences (NCATS), 2021):
Several values for one entry are separate records, joined by “and”; a condition that tells them apart may be missing. Equal entries are not always repeated. Among all 100,000 compounds or so, about 250 (0.25%) were called active. Not shown: some 7% with an inconclusive outcome. Calls follow the shape of the dose curve; as a rule, active = well fitted inhibition curve with a large enough effect; inconclusive = small, poorly fitted or top-dose-only effect; inactive = flat fitted curve, though single readings scatter. This excerpt belongs to a sample that is enriched for actives. The source holds several records for some structures; these can differ, active in one and inactive in another.

Target: Alanine aminotransferase 2 (Homo sapiens) (UniProt Q8TD30)
Experiment: Primary qHTS assay for inhibitors of Glutamate pyruvate transaminase 2 (GPT2); also: nearly all actives have a fitted effect of over 60% in size
Conditions: Recombinant GPT2, coupled pyruvate oxidase/HRP Amplex Red fluorescence; series mostly up to 57.7 µM; activity change, negative = inhibition: at the top concentration
Experimental: Assay Provider: Zhenghe John Wang Ph.D.
Case Western Reserve University, Cleveland OH
Glutamate pyruvate transaminase 2 (GPT2) catalyzes the reversible transamination of glutamate and pyruvate to provide a-ketoglutarate and alanine. We have optimized an assay for GPT2 enzymatic activity that couples pyruvate formation to detection of fluorescence using an established pyruvate oxidase/horseradish peroxidase / Amplex Red system.
Screening conditions were 250uM a-KG, 2mM L-alanine, and 10ng/uL GPT2 in […] of solution; 10uL of Amplex reaction mix (outlined below) were added so that final concentrations of Amplex reagents in 50uL were 0.2mM ThPP, 0.2U/mL PO and HRP, and 50uM Amplex.
NOTE: The volume of GPT2 in the system depends on the activity of it. The activity is different every batch. You need to test the activity before the assay. For full plate assay with automation, plate 20uL of GPT2 buffer to pin into, then add 10uL of GPT2 dilution followed immediately by 10uL of substrate dilution. 2 Columns of the plate were devoted to GPT2 buffer ([…] PH7.5, 0.0001% Tween) + 50uM AOA (known GPT2 inhibitor) to serve as a positive control. Complete the assay as normal. Amplex-red buffer: […] PH7.5, 1 mM EDTA, 1 mM MgCl2.
1. Combine a-KG and L-alanine at desired concentrations and incubate for at least 10 minutes at 37C. Stocks of L-alanine and a-KG are diluted in distilled water. However, the stocks were diluted in GPT2 buffer for the assay.
2. Prepare GPT2 dilution at the desired concentration in GPT2 buffer.
3. Plate 40uL of GPT2 dilution with 40uL of substrate dilution and let incubate for 30 minutes at room temperature.
4. Add 20uL of Amplex reaction mix prepared as follows: 1.5uL 200U/mL Horseradish Peroxidase, 200mM Thiamine Pyrophosphate, 200U/mL Pyruvate Oxidase; 7.5uL 10mM Amplex Red; 288uL Amplex Buffer.
5. Incubate for 30 minutes at room temperature in the dark, then image using AM_Amplex_Fluorescence on plate reader nearest the window.
% is scaled to controls: 0 for no effect and ±100 for the full control effect; potency is read from the fitted curve at half-maximal effect.

Alanine aminotransferase 2 (Homo sapiens), sequence (Q8TD30 whole entry, looked up): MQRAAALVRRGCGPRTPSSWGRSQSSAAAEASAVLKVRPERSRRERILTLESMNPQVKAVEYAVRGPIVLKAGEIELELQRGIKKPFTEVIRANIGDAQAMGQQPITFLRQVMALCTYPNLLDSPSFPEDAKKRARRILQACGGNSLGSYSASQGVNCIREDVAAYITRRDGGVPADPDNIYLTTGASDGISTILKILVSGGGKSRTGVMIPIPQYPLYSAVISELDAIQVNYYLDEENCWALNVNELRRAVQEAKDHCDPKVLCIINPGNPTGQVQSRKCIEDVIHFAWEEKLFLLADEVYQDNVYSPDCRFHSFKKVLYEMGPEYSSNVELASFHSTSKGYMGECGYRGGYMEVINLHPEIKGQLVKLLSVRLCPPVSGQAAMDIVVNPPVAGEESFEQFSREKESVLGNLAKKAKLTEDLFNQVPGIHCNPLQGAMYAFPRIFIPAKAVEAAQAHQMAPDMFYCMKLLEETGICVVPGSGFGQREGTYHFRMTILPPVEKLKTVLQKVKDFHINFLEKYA

Structure (SMILES)	outcome	activity change, negative = inhibition	Potency
Cc1ccc(C(=O)Nc2ccc(C(O)[C@H]3COCC(=O)N3Cc3ccccc3F)cc2)cc1 (some centres not stated)	–	3.69% (inactive)	–
CC(=O)Nc1ccc(C2(C(=O)NCc3ccc(Cl)cc3)CCC2)cc1	inactive	–	–
Cc1ccccc1CN1CCc2ncc(C(=O)NCCOc3ccccc3)n2CC1	inactive [at 88.5 µM]	–	–
O=C(Cn1nc2c(cc1=O)CCCC2)NCCn1ccc2ccc(Cl)cc21	–	3.99% (inactive)	–
COc1cccc(CN2C(=O)OC3(CCN(C(=O)c4scnc4C)CC3)C2(C)c2cccnc2)c1 (configuration not stated)	inactive	–	–
Cc1ccncc1C(=O)N1CCC(Cn2c(C)cnc2-c2cccnc2)CC1	–	-12.9% (inactive)	–
CCOC(=O)C1CCN(C(=O)c2nc3sccn3c2-c2ccc(OC)cc2)CC1	inactive [at 88.5 µM]	–	–
CCOC(=O)C1CCN(C(=O)c2ccc3nnc(Cc4ccc(Cl)cc4)n3c2)CC1	inactive	–	–
O=C(c1cnccn1)N1CCC(N2C(=O)C(OCC3CC3)C23CCOCC3)CC1 (configuration not stated)	–	-7.16% (inactive)	–
O=C(c1ccc2c(c1)CCCO2)N1CCCn2nc(C(O)C3CCC3)cc2C1 (configuration not stated)	inactive	–	–
COCc1cc(C[C@@H]2C[C@H](NC(=O)Nc3ccccc3)C2(C)C)no1	–	-3.55% [at 88.5 µM] (inactive)	–
O=C(NCCc1ccccc1)C1CN(C2CCCCC2)C(=O)N1 (configuration not stated)	inactive	–	–
COc1cccc(-c2ccc(CN3CCCC3C(=O)NCc3ccccc3Cl)cc2)c1 (configuration not stated)	–	2.51% (inactive)	–
COc1ccc(NC(=O)N2CCC(O)(c3csc(CN4CCc5ccccc5C4)n3)CC2)cc1	–	-11.3% (inactive)	–
O=C(NCCCc1ccccc1)c1n[nH]c2c1CN(C(=O)C1CC1)CC2	–	3.69% (inactive)	–
CC(C)(O)CCc1ccc(C(=O)N2CCOc3ccc(Cl)cc3C2)cc1	inactive	–	–
O[C@@H]1C[C@@H](c2nc(-c3cccnc3)no2)N(Cc2cccs2)C1	–	-4.15% [at 88.5 µM] (inactive)	–
COc1ccc(CN2CCn3c(nn(-c4ccncc4)c3=O)C2)cc1	inactive	–	–
CCC(=O)N1CCCC(Cc2ncc(C)n2C(C)C)C1 (configuration not stated)	–	4.66% (inactive)	–
COCCN1C(=O)N(CCc2ccccc2)C(=O)C12CCN(C/C=C/c1ccccc1)CC2	inactive	–	–
c1ccc2c(c1)CNC1(CCN(Cc3cccc4ccccc34)CC1)CO2	inactive	–	–

Structure (SMILES)	outcome	activity change, negative = inhibition	Potency
Cn1nccc1-c1cccc(-c2nc(N3CCOCC3)n(C)n2)c1	inactive	–	–
CCC1=C(C(=O)OC)C(c2cccc(OC)c2)N2C(CC(=O)N3CCOCC3)=CSC2=N1 (configuration not stated)	inactive	–	–
Cc1nc([C@H]2CCN(Cc3ccoc3)C[C@H]2NC(=O)C2CC2)n[nH]1	–	-0.884% (inactive)	–
CN1c2cc(C(=O)NCc3ccccc3Br)ccc2C(=O)N2CCCCC21 (configuration not stated)	inactive	–	–
CN1CCN(C(=O)c2ccc(-c3nnc4ccc(NC(=O)C5CCC5)cn34)cc2)CC1	inactive	–	–
O=C(c1cc(Cl)ccc1F)N1CCN(c2cc(C(F)(F)F)ncn2)CC1	–	2.26% (inactive)	–
CCC(=O)Nc1cc(-c2ccccn2)nn1-c1ccccc1	inactive [at 88.5 µM]	–	–
CC(C)c1ccc(CN2CCC3(CC2)COCCN3C(=O)c2ccc3[nH]ncc3c2)cc1	–	-10.3% [at 88.5 µM] (inactive)	–
O=C1NC2(Cc3ccccc31)CN(Cc1ccc(F)cc1)C2	inactive [at 88.5 µM]	–	–
Cc1nn(C(=O)CCC(=O)N2CCC(CCOc3ccccc3)C2)c2ccccc12 (configuration not stated)	inactive	–	–
Cc1cc(Nc2cc(N3CCN(C)CC3)nc(Sc3ccc(NC(=O)C4CC4)cc3)n2)n[nH]1	–	–	inactive and 27.3 µM (active)
COC(=O)[C@@H]1Cc2ncn(Cc3ccc(Cl)cc3)c2CN1Cc1ccc(N(C)C)cc1	inactive	–	–
CCCNC(=O)N1CCCCC1c1nc(CCOc2ccc(F)cc2)no1 (configuration not stated)	–	-7.85% (inactive)	–
CNC(=O)c1ccccc1Nc1nc(Nc2ccc3c(c2OC)CCC[C@@H](N2CCN(CCO)CC2)C3)ncc1Cl	–	2.02% (inactive)	–
CCOC(=O)c1ccc(NC(=O)Cn2c(N3CCOCC3)nc(CC)cc2=O)cc1	inactive	–	–
COc1ccc(C(=O)N2CCN(C(C(=O)O)c3cccc(O)c3)CC2)cc1 (configuration not stated)	–	-24.9% (inactive)	–
CN1CCC(N2CCC[C@H]2c2nc(-c3ccc(OC4CCCCC4)nc3)no2)CC1	–	1.89% [at 88.5 µM] (inactive)	–
Cc1ccccc1CN1CCCn2nc(C)c(-c3cccnc3N3CCOCC3)c21	inactive	–	–
COc1ccccc1-c1ccc2c(C(=O)NCCc3ccc(Cl)cc3)nn(C)c2n1	–	-16.6% (inactive)	–
COc1ccc(CN2CCN(c3nc4ccccc4o3)CC2CCO)cc1C (configuration not stated)	–	-2.15% [at 11.5 µM] (inactive)	–
O=C(NCCn1ccc2ccc(Cl)cc21)C1CC(=O)N(c2n[nH]c3ccccc23)C1 (configuration not stated)	inactive	–	–

Structure (SMILES)	outcome	activity change, negative = inhibition	Potency
Cc1nc(C)c(C(=O)N2CCc3nnc([C@@H]4C[C@@H](O)CN4C(C)C)n3CC2)s1	–	-2.49% (inactive)	–
CC(=O)/C(C)=N/O	–	–	20 µM (active)
COc1cccc(-c2cccc(C(=O)N3CCN(C(=O)Cc4ccc(F)cc4)CC3)c2)c1	–	-11.3% (inactive)	–
COCc1cc(=O)n(CC(=O)Nc2cc(C)cc(C)c2)c(N2CCOCC2)n1	inactive	–	–
COCCC1(NS(C)(=O)=O)CCN(S(=O)(=O)c2ccc3c(c2)OCCO3)CC1	inactive	–	–
CC[C@H]1CN(C(=O)NC(C)C)CC[C@H]1CC(=O)Nc1ccccc1	inactive [at 88.5 µM]	–	–
O=C(NCc1cccnc1)[C@@H]1C[C@@H](O)CN1C1CCN(C(=O)C2(c3ccccc3)CC2)CC1	inactive	–	–
Cn1cc(CN2CCCN(C(=O)c3ccco3)CC2)c(-c2ccc(C3CCCCC3)cc2)n1	–	-7.7% (inactive)	–
O=C(NCc1ccc(Cl)nc1)c1cnn2ncccc12	–	0.0904% [at 88.5 µM] (inactive)	–
COC(=O)c1cccc(NC(=S)N[C@H]2CO[C@H]3[C@@H]2OC[C@H]3OC(=O)Nc2ccc(Oc3ccccc3)cc2)c1	inactive	–	–
Fc1cccc(C2CCCCCN2Cc2cn(-c3ccccc3)nn2)c1 (configuration not stated)	–	-3.5% [at 11.5 µM] (inactive)	–
CN1CCN(C(C)(CN)c2ccccn2)CC1 (configuration not stated)	–	-8.19% [at 88.5 µM] (inactive)	–
COc1ccc(C(=O)N2C[C@@H](F)[C@@H](OCc3nc4ccc(C(F)(F)F)cc4[nH]3)C2)cc1	inactive	–	–
Cc1cccc(-c2cccc(CN3CCC(NC(=O)Cc4ccc(F)cc4)CC3)c2)c1	–	-5.21% (inactive)	–
CN(C)CCNC(=O)c1cccnc1OC1CCNCC1	inactive	–	–
CCOC(=O)C(C)Oc1cccn2c(=O)c(-c3cc(C)n(-c4cccc(F)c4)n3)c(C)nc12 (configuration not stated)	inactive	–	–
N#Cc1ccc(CN2CCC3(Cc4ccccc4NC3=O)C2)cc1 (configuration not stated)	inactive [at 88.5 µM]	–	–
Cc1ccc(CN2CCC3(CC2)CN(C2CCC2)CC3CO)o1 (configuration not stated)	–	1.81% (inactive)	–
O=C(NCCc1ccccn1)C1CCCN(c2nc(-c3ccccc3)nc3c2CCC3)C1 (configuration not stated)	–	2.94% (inactive)	–
O=C(c1ccccc1Cl)N1CCC2(CC1)NC(=O)N(c1cccc(Cl)c1)N2	–	-13.9% (inactive)	–
